Reference: PubChem BioAssay (NCI)
The panel holds about 83,000 compounds, 20% with a hit somewhere; the sample as a whole holds those more often.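 Activity criterion: percent growth below 10, measured after cells in 96-well plates were exposed to a single compound concentration for 48 hours.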 Active and inactive are the calls of the source.

Assays:
Test in all cases: NCI-60 one-dose screen, 48 h (100 = growth as untreated, 0 = no growth, -100 = all killed)
NCI-H226 lung = conditions: 10 µM
HOP-62 NSCLC = conditions: 10 µM unless noted
NCI-H460 lung = conditions: 10 µM unless noted
HOP-92 NSCLC = conditions: 10 µM unless noted
NCI-H522 lung = conditions: 10 µM
A549/ATCC NSCLC = conditions: 10 µM unless noted
786-0 renal = conditions: 10 µM unless noted
COLO 205 colon = conditions: 10 µM unless noted
DU-145 prostate = conditions: 10 µM unless noted
K-562 leukemia = conditions: 10 µM unless noted
MALME-3M melanoma = conditions: 10 µM unless noted
MDA-MB-231 breast = conditions: 10 µM unless noted
RXF 393 renal = conditions: 10 µM unless noted
SF-268 CNS = conditions: 10 µM unless noted
SF-295 CNS = conditions: 10 µM unless noted
SF-539 CNS = conditions: 10 µM unless noted
UACC-257 melanoma = conditions: 10 µM unless noted
M14 melanoma = conditions: 10 µM unless noted
NCI-H322M lung = conditions: 10 µM unless noted

Measured: growth

Cc1nc2cc(Nc3nc(Cl)nc(Nc4ccc(F)cc4)n3)ccc2n1Cc1ccccc1
active: NCI-H522 lung -69.8%
inactive: NCI-H226 lung 80.5% | HOP-62 NSCLC 88.4% | NCI-H460 lung 88% | HOP-92 NSCLC 50.7% | A549/ATCC NSCLC 86.7% | 786-0 renal 33% | COLO 205 colon 109% | DU-145 prostate 64% | K-562 leukemia 85.2% | MALME-3M melanoma 107% | MDA-MB-231 breast 82.1% | RXF 393 renal 77.1% | SF-268 CNS 91.1% | SF-295 CNS 96.4% | SF-539 CNS 70.2% | UACC-257 melanoma 89.7% | M14 melanoma 109%

COc1ccc(C(=O)C2=CC(=O)C(=O)C2)cc1OC
inactive: NCI-H226 lung 103% | HOP-62 NSCLC 94.1% | NCI-H460 lung 103% | HOP-92 NSCLC 95.9% | NCI-H522 lung 86.6% | A549/ATCC NSCLC 106% | 786-0 renal 101% | COLO 205 colon 112% | DU-145 prostate 111% | K-562 leukemia 116% | MALME-3M melanoma 114% | MDA-MB-231 breast 124% | RXF 393 renal 106% | SF-268 CNS 103% | SF-295 CNS 100% | SF-539 CNS 95.5% | UACC-257 melanoma 115% | M14 melanoma 107%

Cn1c2c(cc(S(=O)(=O)c3ccccc3)c1=O)CCc1c-2cnn1-c1ccccc1Cl
active: NCI-H522 lung -72.1%
inactive: NCI-H226 lung 117% | HOP-62 NSCLC 113% | NCI-H460 lung 106% | HOP-92 NSCLC 90.8% | A549/ATCC NSCLC 86.7% | 786-0 renal 102% | COLO 205 colon 113% | DU-145 prostate 120% | K-562 leukemia 95.5% | MALME-3M melanoma 108% | MDA-MB-231 breast 101% | RXF 393 renal 111% | SF-268 CNS 106% | SF-295 CNS 87.9% | SF-539 CNS 90.2% | UACC-257 melanoma 89.8% | M14 melanoma 110%

O=C(Nc1ccc(Cl)c(Cl)c1)NC(CO)(CO)CO
inactive: NCI-H226 lung 97.5% | HOP-62 NSCLC 88.1% | NCI-H460 lung 103% | HOP-92 NSCLC 79.9% | NCI-H522 lung 88.7% | A549/ATCC NSCLC 97.4% | 786-0 renal 92.3% | COLO 205 colon 106% | DU-145 prostate 112% | K-562 leukemia 92.8% | MALME-3M melanoma 87.7% | MDA-MB-231 breast 109% | RXF 393 renal 100% | SF-268 CNS 97.8% | SF-295 CNS 94.4% | SF-539 CNS 103% | UACC-257 melanoma 97.5% | M14 melanoma 97.4%

COc1cccc(-c2ccc3c(c2)C2CCN(Cc4ccccc4)C3C2)c1 (configuration not stated)
inactive: NCI-H226 lung 99.2% | HOP-62 NSCLC 72.2% | NCI-H460 lung 93.5% | HOP-92 NSCLC 41% | NCI-H522 lung 55.1% | A549/ATCC NSCLC 71.2% | 786-0 renal 77.4% | COLO 205 colon 79.3% | DU-145 prostate 95.6% | K-562 leukemia 22.7% | MALME-3M melanoma 62.8% | MDA-MB-231 breast 88.8% | RXF 393 renal 98% | SF-268 CNS 86.9% | SF-295 CNS 81.2% | SF-539 CNS 85.1% | UACC-257 melanoma 78.7% | M14 melanoma 72.2%

CCCCCCCCCCCC(=O)[O][Sn]([CH2]CCC)([CH2]CCC)[CH2]CCC
active: NCI-H226 lung -66% | HOP-62 NSCLC -94.9% | NCI-H460 lung -55.2% | HOP-92 NSCLC -95.7% | NCI-H522 lung -96% | A549/ATCC NSCLC -91.1% | 786-0 renal -99.7% | COLO 205 colon -78.2% | DU-145 prostate -98.7% | K-562 leukemia -29.9% | MALME-3M melanoma -96.1% | MDA-MB-231 breast -94.6% | RXF 393 renal -72.4% | SF-268 CNS -83.7% | SF-295 CNS -83.8% | SF-539 CNS -97.7% | UACC-257 melanoma -96.5% | M14 melanoma -99.6%

CC1(C)N=C(N)N=C(N)N1c1cccc(OCCOc2cccc([N+](=O)[O-])c2)c1
inactive: NCI-H226 lung 98.2% | HOP-62 NSCLC 93% | NCI-H460 lung 19% | HOP-92 NSCLC 86.4% | A549/ATCC NSCLC 20.4% | 786-0 renal 81.7% | COLO 205 colon 35% | DU-145 prostate 45.1% | K-562 leukemia 17.9% | MALME-3M melanoma 48.2% | MDA-MB-231 breast 65% | RXF 393 renal 73.2% | SF-268 CNS 22.9% | SF-295 CNS 68.1% | SF-539 CNS 26.1% | UACC-257 melanoma 48.3% | M14 melanoma 64.1%
active: NCI-H522 lung 7.73%

OB(O)c1ccccc1
inactive: NCI-H226 lung 105% | NCI-H322M lung 111% | NCI-H460 lung 110% | HOP-92 NSCLC 112% | NCI-H522 lung 103% | A549/ATCC NSCLC 98.5% | 786-0 renal 103% | COLO 205 colon 116% | DU-145 prostate 111% | MALME-3M melanoma 102% | MDA-MB-231 breast 114% | RXF 393 renal 123% | SF-268 CNS 106% | SF-295 CNS 97.7% | SF-539 CNS 106% | UACC-257 melanoma 99.4% | M14 melanoma 108%

O=C1CC2c3cc(-c4cc5ccccc5o4)ccc3CCN2C(=O)N1c1ccccc1 (configuration not stated)
inactive: NCI-H226 lung 93.5% | HOP-62 NSCLC 82.9% | NCI-H460 lung 87.6% | HOP-92 NSCLC 47.2% | NCI-H522 lung 69.9% | A549/ATCC NSCLC 80% | 786-0 renal 92.8% | COLO 205 colon 96.2% | DU-145 prostate 96.5% | K-562 leukemia 58.4% | MALME-3M melanoma 71.6% | MDA-MB-231 breast 93.3% | RXF 393 renal 114% | SF-268 CNS 92.4% | SF-295 CNS 90% | SF-539 CNS 106% | UACC-257 melanoma 87.8% | M14 melanoma 90.7%

COc1nc2c(cc1S(=O)(=O)c1ccccc1)CCc1c-2cnn1-c1ccccc1Cl
active: HOP-92 NSCLC -1.3%
inactive: NCI-H226 lung 51.8% | HOP-62 NSCLC 69.9% | NCI-H460 lung 67% | NCI-H522 lung 15.3% | A549/ATCC NSCLC 47.1% | 786-0 renal 51.6% | COLO 205 colon 70.4% | DU-145 prostate 90.8% | K-562 leukemia 54.3% | MALME-3M melanoma 97.4% | MDA-MB-231 breast 70.2% | RXF 393 renal 52.6% | SF-268 CNS 74.1% | SF-295 CNS 63% | SF-539 CNS 60.5% | UACC-257 melanoma 72.6% | M14 melanoma 68.9%

Cc1nn(-c2ccccc2)c2nc3nc4c(c(N)c3c(-c3ccc(Cl)cc3)c12)CCCC4
inactive: NCI-H226 lung 83.4% | HOP-62 NSCLC 106% | NCI-H460 lung 97.4% | HOP-92 NSCLC 84.4% | NCI-H522 lung 90.6% | A549/ATCC NSCLC 94.4% | 786-0 renal 86.9% | COLO 205 colon 94.4% | DU-145 prostate 109% | K-562 leukemia 53.4% | MALME-3M melanoma 108% | MDA-MB-231 breast 91.5% | RXF 393 renal 90.9% | SF-268 CNS 105% | SF-295 CNS 96% | SF-539 CNS 96.9% | UACC-257 melanoma 91.9% | M14 melanoma 106%

Cc1cc(C)c(S(=O)O)c(C)c1
inactive: NCI-H226 lung 99% | NCI-H322M lung 124% | NCI-H460 lung 109% | HOP-92 NSCLC 93.1% | NCI-H522 lung 101% | A549/ATCC NSCLC 109% | 786-0 renal 112% | COLO 205 colon 126% | DU-145 prostate 120% | MALME-3M melanoma 122% | MDA-MB-231 breast 102% | RXF 393 renal 101% | SF-268 CNS 114% | SF-295 CNS 93.4% | SF-539 CNS 104% | UACC-257 melanoma 121% | M14 melanoma 116%

CSC1=CC(=O)c2ccccc2C1=O
active: HOP-92 NSCLC -29% | MALME-3M melanoma -0.209% | MDA-MB-231 breast -14.5%
inactive: NCI-H226 lung 89.2% | NCI-H322M lung 107% | NCI-H460 lung 95.6% | NCI-H522 lung 18.5% | A549/ATCC NSCLC 99.1% | 786-0 renal 106% | COLO 205 colon 101% | DU-145 prostate 95.5% | RXF 393 renal 98.3% | SF-268 CNS 69% | SF-295 CNS 93.7% | SF-539 CNS 97.1% | UACC-257 melanoma 42% | M14 melanoma 94.7%

CC(C)(C)CC(C)(C)N(CSc1ccc(Cl)cc1)CSc1ccc(Cl)cc1
inactive: NCI-H226 lung 45.2% | HOP-62 NSCLC 83.4% | NCI-H460 lung 42.9% | HOP-92 NSCLC 23.3% | A549/ATCC NSCLC 10.6% | 786-0 renal 41% | COLO 205 colon 75.6% | DU-145 prostate 73.8% | K-562 leukemia 34.8% | MALME-3M melanoma 82.1% | RXF 393 renal 66.2% | SF-268 CNS 31.5% | SF-295 CNS 27.2% | UACC-257 melanoma 63% | M14 melanoma 48.3%
active: NCI-H522 lung -4.63% | MDA-MB-231 breast 0.954% | SF-539 CNS 6.24%

C=CC[P+](c1ccccc1)(c1ccccc1)c1ccccc1
active: UACC-257 melanoma -3.34%
inactive: NCI-H226 lung 74.1% | HOP-62 NSCLC 81.7% | NCI-H460 lung 53.5% | HOP-92 NSCLC 25.4% | NCI-H522 lung 15.1% | A549/ATCC NSCLC 69.6% | 786-0 renal 84.5% | COLO 205 colon 32.8% | DU-145 prostate 79.4% | K-562 leukemia 27.2% | MALME-3M melanoma 47.8% | MDA-MB-231 breast 67.9% | RXF 393 renal 95.3% | SF-268 CNS 79.2% | SF-295 CNS 80% | SF-539 CNS 61.1% | M14 melanoma 62.4%

CCCCCCCCCCCCCCCC[N+]1(C)CCOCC1
inactive: NCI-H226 lung 48.4% | NCI-H322M lung 37.1% | A549/ATCC NSCLC 24.3% | DU-145 prostate 28.7% | SF-295 CNS 19.8% | UACC-257 melanoma 49.4%
active: NCI-H460 lung 4.21% | HOP-92 NSCLC -15.3% | NCI-H522 lung -24.8% | 786-0 renal 5.35% | COLO 205 colon -92.3% | MALME-3M melanoma -2.82% | MDA-MB-231 breast -7.42% | RXF 393 renal -79.9% | SF-268 CNS -34.5% | SF-539 CNS -1.77% | M14 melanoma 1.49%

Nc1nc(N)c(N=Nc2c(Br)cc(S(N)(=O)=O)cc2Br)c(N)n1
inactive: NCI-H226 lung 91.9% | HOP-62 NSCLC 103% | NCI-H460 lung 105% | HOP-92 NSCLC 85% | NCI-H522 lung 97.9% | A549/ATCC NSCLC 97.4% | 786-0 renal 106% | COLO 205 colon 104% | DU-145 prostate 109% | K-562 leukemia 51.1% | MALME-3M melanoma 111% | MDA-MB-231 breast 105% | RXF 393 renal 107% | SF-268 CNS 100% | SF-295 CNS 94.9% | SF-539 CNS 112% | UACC-257 melanoma 98.7% | M14 melanoma 87.8%
